FUS yeast rescue = suppressors of FUS proteinopathy in yeast; S. cerevisiae FUS-expressing, growth rescue, OD600, 24 h; Potency, µM (top dose mostly 76.6 µM), usual class: activators; actives 0.24% (n = 390,000); AID 1347120;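 also: plate controls were DMSO vehicle for no effect and reference control for full effect; nearly all actives have a fitted effect of over 55% in size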
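Compound concentration series was pinned onto galactose-induced FUS-expressing yeast seeded at OD 0.005. Plates sat 24hr at 30C; absorbance at 600 nm gave growth. DMSO served as background control.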
Abeta rescue = A-beta toxicity reversal in yeast. AID 1347071. yeast expressing A-beta42, growth rescue, OD600, 48 h; response scale: 0% DMSO, 100% iron-clioquinol control. Potency, µM (titrated, usually from 46.1 µM), actives largely listed as activators. actives 0.063% (n = 410,000); also: nearly all actives have a fitted effect of over 55% in size
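Growth rescue measured by 600 nm absorbance after 48 h yeast culture at 30 C with compound. Values normalized between DMSO and an equimolar ferric chloride plus clioquinol control.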
aSyn yeast inh = inhibitors of alpha-synuclein toxicity in yeast; AID 652106; Yeast expressing alpha-synuclein, growth rescue, BacTiter-Glo, 24 h; Potency, µM (doses to about 46.1 µM), for inactives: top-dose growth rescue (activation), actives largely listed as activators; actives 0.14% (n = 370,000); also: % of control where 0% means no effect; nearly all actives have a fitted effect of over 65% in size
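Galactose-induced alpha-syn yeast (OD600=0.02, raffinose-pregrown) + pinned cpd, 24 hr, 30 deg C; growth by BacTiter-Glo luminescence. Growth restoration scores as activation.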
TDP-43 yeast inh = rescues yeast growth from TDP-43 toxicity. Potency, µM (highest dose often 46.1 µM), inactives show at the highest dose growth rescue (activation), actives largely listed as activators. TDP-43 expressing yeast growth rescue, BacTiter-Glo, 24 h. actives 1.8% (n = 410,000). AID 652104; also: % of control where 0% means no effect; nearly all actives have a fitted effect of over 50% in size
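Luminescence from BacTiter-Glo reports growth of TDP-43-expressing yeast after 24 hr at 30 deg C with compound. Cells were raffinose-pregrown to mid-log, then seeded in galactose medium at OD600=0.02.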
An asterisk follows results filed as active; i = inactive; u = inconclusive; x = not tested or not shown; ! = a repeat was not active; [ ] = another dose, or the depositor's remark. Compounds with a hit are over-represented: about 2.1% of the library has one in this group of screens. Calls follow the shape of the dose curve; as a rule, active = well fitted curve in the direction sought with a large enough effect; inconclusive = small, poorly fitted or top-dose-only effect, or another doubt; inactive = no such curve, though single readings can be large; an effect the other way counts as inactive or inconclusive. Potency is read from the fitted curve at half-maximal effect.

SMILES	FUS yeast rescue	Abeta rescue	aSyn yeast inh	TDP-43 yeast inh
CN1[C@H](Cc2ccccc2)COc2cccc(F)c2S1(=O)=O	i	x	x	x
COc1ccc(C(=O)O)cc1NCc1ccc(C)s1	i	i	14%	3.2µM*
COCCCNc1ccn2nc(-c3ccc(Cl)cc3)cc2n1	i	i	-14%	11µM*
COc1ccc2sc(-c3ccc(N(C)C)cc3)c(C#CC(C)(C)O)c2c1	i	i	-1%	-4%
O=C(c1c(F)c(F)c(F)c(F)c1F)N1CCN(c2cccc(C(F)(F)F)c2)CC1	i	i	5%	16µM*
Cc1ccc(CCNC(=O)CCCn2c(=O)c3ccccc3n(Cc3ccccc3C)c2=O)cc1	i	i	x	19%
CCOc1ccc(C(=O)Nc2cc(-c3nc4ccccc4[nH]3)ccc2C)cc1[N+](=O)[O-]	u	i	-16%	-3%
CCC1(C(=O)c2ccc(Cl)cc2)C2c3ccccc3OC(=O)C21C(=O)Nc1ccccc1 (stereo not drawn)	x	i	14µM*	2%
COc1ccc(-c2cc(C(=O)OCC(=O)NC3CC3)c3ccccc3n2)cc1	u	i	0%	18%
Cc1nn(C)c2c1c(C(F)(F)F)cc(=O)n2C(C)C(=O)NCCc1ccccc1 (stereo not drawn)	i	i	x	26%
COc1c(C)cccc1C(=O)Nc1ccc(-c2nc3ccccc3s2)c(Cl)c1	i	i	x	u
Fc1cccc(NC(=S)N2CCc3ccccc32)c1	i	u	1%	14µM*
CCCN1C(=O)c2[nH]nc(-c3ccccc3O)c2C1c1ccc(OCc2ccccc2)c(OCC)c1 (stereo not drawn)	i	i	x	25%
COC(=O)c1nnn(CC(=O)Nc2cc(F)ccc2F)c1C(=O)OC	i	i	x	-12%
CC1(C)Cc2cccc(C(=O)Nc3ccc(F)cc3F)c2O1	i	i	-12%	20µM*
Cc1ccc(C2=CC(c3ccccc3C)n3c(nc4ccccc43)N2)cc1 (stereo not drawn)	i	i	x	10µM*
CCCCOCCCNC(=O)C[C@H]1C[C@@]2(C(=O)OC)C(=C[C@H](C3CCCC3)O[C@@H]2C)N(Cc2cccc3ccccc23)C1=O	8.9µM*	x	x	x
CCOC(=O)Cc1c(-c2cccc(Cl)c2)nc2c3ccccc3ccn12	i	i	1%	13µM*
COc1ccccc1N1CCN(C(=O)COc2ccccc2C#N)CC1	i	i	x	u
CC(C)C[C@@H]1COc2cc(F)ccc2S(=O)(=O)N1C	i	x	x	x
Cc1ccc([N+](=O)[O-])cc1-c1[nH]c(-c2ccc(O)c(O)c2)nc1-c1ccccc1	20µM*	i	0%	17%
O=C1CC(c2ccco2)c2ccc3ccccc3c2N1 (stereo not drawn)	i	i	5%	13µM*
CCCCOC(=O)c1cccc(NC(=O)CCC(=O)O)c1	i	i	4%	17%
COc1ccccc1N1CCN(C(=O)c2c(C)oc3ncn(C)c(=O)c23)CC1	i	i	x	0%
O=C(CSc1ncc(CO)n1Cc1ccccc1)Nc1ccc(C(F)(F)F)cc1	i	i	3%	-10%
SMILES	FUS yeast rescue	Abeta rescue	aSyn yeast inh	TDP-43 yeast inh
C=CCN(CC#Cc1ccc(OC)cc1)CC=C	i	x	x	x
CC(C)(C)C1CCc2sc(C(=O)NNC(=O)CCl)cc2C1 (stereo not drawn)	i	i	1%	13µM*
O=C(Nc1cc(-c2nc3ccccc3o2)ccc1Cl)c1sc2c([N+](=O)[O-])cccc2c1Cl	i	i	x	-5%
CCCC[C@H]1C2CC(OC(=O)Nc3ccc(C#N)cc3)C(C2)[C@H]2CCCCN21 (stereo partly drawn)	i	x	x	x
CN(C)C(=O)CCc1ccc2c3c([nH]c2c1)[C@]1(CCC2CCCC2)[C@@H](C(=O)N2CCOCC2)C[C@H](CC(=O)NCCN2CCOCC2)C(=O)N1CC3	i	i	-1%	-2%
COc1ccc(C/C(N)=N/OC(=O)c2cccs2)cc1	i	i	-36%	16µM*
CCCn1c(CCC(=O)Nc2cc(OC)cc(OC)c2)nc2cccnc21	i	i	x	5%
Cc1nn(CC(=O)Nc2ccccc2F)c(=O)c2c(C)n(-c3ccc(Cl)cc3)nc12	i	i	x	12%
Cc1ccc(SCC(=O)Nc2nccs2)cc1	i	i	1%	11µM*
Cc1ccc(Cl)cc1N1CCN(C(=O)c2noc(C)c2[N+](=O)[O-])CC1	i	i	2%	13µM*
CCOC(=O)c1cccc(NC(=O)c2nn(-c3ccc(OC)cc3)c(=O)c3c2c2ccccc2n3C)c1	i	i	x	22%
O=S(=O)(NCCc1csc(-c2cccnc2)n1)c1ccc(F)cc1	x	i	-13%	14µM*
O=S(=O)(c1cccc2ccccc12)N1CCN(c2nc(-c3cccs3)nc3ccccc23)CC1	x	x	0%	x
Cc1ccc(NC(=S)NC(=O)C2CCCC2)cc1C	i	8.9µM*	-23%	25%
Cn1cc(C(C[N+](=O)[O-])c2ccccc2)c2ccccc21 (stereo not drawn)	i	i	12%	13µM*
CCN(CC)c1ccc2c(C)cc(=O)oc2c1	i	i	7%	12%
COc1cccc(CNc2ccc([N+](=O)[O-])cc2Cl)c1O	i	i	-17%	14µM*
c1cc2c(cc1Cc1cncc(Cc3ccc4c(c3)OCO4)c1)OCO2	x	x	-8%	x
COC(=O)/C=C1\OC(C2CC2)c2ccccc21 (stereo not drawn)	i	i	-9%	28µM*
COc1ccccc1Oc1ncnc2sccc12	i	i	-5%	u
Cc1ccc(Cl)cc1N1CCN(C(=O)c2c(C)oc3ncnc(N4CCOCC4)c23)CC1	i	i	x	21%
O=[N+]([O-])c1cccc(C(=S)N2CCN(c3ccccc3F)CC2)c1	i	i	2%	u
Cc1ccc(NC(=O)C2CCCN2S(=O)(=O)c2cccc3nsnc23)c(Br)c1 (stereo not drawn)	i	i	x	20µM*
NC(=S)Cc1ccc(Cl)cc1Cl	i	i	-4%	13µM*
Brc1ccc(CSc2nnc(-c3cnccn3)n2Cc2ccco2)cc1	x	i	8%	35µM*
SMILES	FUS yeast rescue	Abeta rescue	aSyn yeast inh	TDP-43 yeast inh
COc1ccc(-c2ccc(NS(=O)(=O)c3cc(C)c(C)cc3C)cc2)nn1	u	i	x	18µM*
N#C/C(=C\c1ccc(-c2ccccc2C(=O)O)o1)c1nc2ccccc2[nH]1	i	i	-5%	22µM*!
COC(=O)[C@]12C[C@H](CC(=O)N3CCN(C(=O)C4CC4)CC3)C(=O)N(Cc3cccc4ccccc34)C1=C[C@H](C1CCCC1)O[C@@H]2C	20µM*	x	x	x
CC(=O)N(Cc1cccnc1)c1nc2c(C)cccc2s1	i	i	x	u
Cc1ccc(C(=O)/C=C/C(=O)O)cc1	i	i	3.2µM*	-71%
Cc1ccc(-n2c(COc3ccccc3)nnc2SCC(=O)Nc2ccc3c(c2)OCO3)cc1	i	x	x	x
Cc1nc(N2CCOCC2)nc(N2CCC(C)CC2)c1[N+](=O)[O-]	i	i	0%	u
CC(=O)Oc1ccc(-c2nc3cc(Cl)ccc3c(=O)o2)cc1	i	i	0%	4µM*

Bioassay records as filed in PubChem.
